The target of test [1] is Lysosomal acid glucosylceramidase (Homo sapiens) (UniProt P04062). The test is described as follows: Glucocerebrosidase-p2 (AID 348; in the data active = potency below about 10 µM; note: potency is the fitted concentration of half-maximal effect). The note with it: purified GBA, blue fluorogenic substrate, 40 min. The gist of the method:
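Normal human glucocerebrosidase (0.2 nM) with blue fluorogenic substrate (80 uM final) in citrate/phosphate pH 5.9 with 10mM sodium taurocholate, 0.01% tween-20; 40 min RT, NaOH/glycine stop; fluorescence Ex 365/Em 440; AC50 from a titration from 0.6 nM upwards.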

Test [2] in a line: AP1 Signaling Pathway (AID 357; active = well fitted curve in either direction with a large enough effect, not every such curve was filed as active; note: % is set by controls: 0 for no effect and ±100 for the full control effect). The note with it: ME-180 AP-1-bla reporter, EGF-induced, beta-lactamase ratio, 5 h; at 7.69 µM (top of the series) unless noted. In outline: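 First, ME-180 AP-1-bla cells were cultured overnight at 37 °C in low-serum Opti-MEM. Next, titrated compounds with EC50 EGF were incubated 5 hours. Finally, CCF4 was added for 2.5 hours and the 460/530 nm ratio recorded.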

For test [3], the target named is Cytochrome P450 1A2 (Homo sapiens) (UniProt P05177). Nature of the test: p450-cyp1a2 (AID 410; calls by dose curve; note: potency is the fitted concentration of half-maximal effect;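 for activity change, negative = inhibition: -100% = full effect of reference inhibitor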). The note with it: recombinant CYP1A2, luciferin-ME demethylation, luminescence; series mostly up to 57 µM. In outline: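 Luminescent demethylation readout: Luciferin-ME (100uM, equal to Km) turned over by 20nM CYP1A2 for 60 min at room temperature after NADPH regeneration addition, following 10 min compound preincubation. Normalization used 57 uM furafylline as full inhibition.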

Test [4] is described as follows: NFAT Signaling Pathway (AID 444; active = well fitted curve in either direction with a large enough effect, not every such curve was filed as active;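 note: carbachol stimulus at about its EC50 of 1 µM final; % is set by controls: 0 for no effect and ±100 for the full control effect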). The note with it: Jurkat NFAT-bla M1, carbachol, beta-lactamase ratio, 5 h; at 7.69 µM (top of the series) unless noted. The gist of the method:
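Read-out: CCF4 FRET ratio (460 nm/530 nm) after 1 h RT dye loading, used for %activity and AC50 from titration series. Cells: Jurkat NFAT-β-lactamase/M1 line, treated with compound plus 1 uM carbachol for 5 h, 37 °C.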

Test [5] concerns the target Glucocorticoid receptor (Homo sapiens) (UniProt P04150). Nature of the test: GR-GFP Redistribution (AID 450;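 active = compounds whose dose series gives a full or clear partial fitted curve of increased nuclear translocation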; note: potency is the fitted concentration of half-maximal effect). The conditions noted are these: U2OS GR-GFP nuclear translocation, laser cytometry, 2 h.
Test [6] has the same target. Nature of the test: GR-EFC Redistribution (AID 451; calls by dose curve; note: potency is the fitted concentration of half-maximal effect). The note with it: CHO-K1 GR-EFC translocation, beta-gal luminescence, 2 h. In outline:
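Translocation of GR-ED fusion to nuclear EA restores b-gal, read by luminescence after 1 h room-temperature detection. Engineered CHO-K1 biosensor cells, 1,000/well, exposed 2 h at 37 C to titrations up to 46 uM final.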

Test [7] has as its target Mitogen-activated protein kinase 10 (Mus musculus) (UniProt Q61831). The test is described as follows: JNK3 AlphaScreen Assay (AID 530; active = well fitted curve in either direction with a large enough effect, not every such curve was filed as active;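 note: kinase came from lysate of stimulated human HepG2 cells; signal reports phosphorylation of biotinylated GST-cJun 1-79 at Ser73 with 10 µM ATP; % is set by controls: 0 for no effect and ±100 for the full control effect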). The conditions noted are these: JNK3 lysate, c-Jun phosphorylation; series mostly up to 57.1 µM. In outline:
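qHTS titrations with 15 min compound pre-incubation before adding ATP (10 uM final). Read-out: AlphaScreen of Ser73-phosphorylated biotin-GST-cJun using HepG2 lysate JNK3 activated by IL-1β and TNFα.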
For orientation: In Alpha technology, singlet oxygen from a donor bead excites a nearby acceptor bead.

Test [8] has as its target 3',5'-cyclic-AMP phosphodiesterase 4B (Homo sapiens) (UniProt Q07343). Nature of the test: qHTS Assay for Inhibitors of PDE-IV (AID 607; active = well fitted activation curve with a large enough effect in the main read-out, with a control signal flat, not every such curve was filed as active; note: % of control where 0% means no effect). The conditions noted are these: HEK293 ACTOne CNG channel cells, membrane potential fluorescence; series mostly up to 22.9 µM. The gist of the method:
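Live HEK293 cells with a modified cyclic nucleotide-gated (CNG) channel report intracellular cAMP via membrane-potential dye fluorescence (ex 535/em 590 nm). Endogenous PDE-IV was targeted. Compounds were tested at up to 22.9 uM final; RO 20-1724 100 uM served as control.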
For orientation: Quantitative high-throughput screening tests each substance at several concentrations.

The target in test [9] is Cytochrome P450 3A4 (Homo sapiens) (UniProt P08684). The test is described as follows: qHTS Assay for Activators of Cytochrome P450 3A4 (AID 885). Note: nearly all actives have a fitted effect of over 65% in size. The conditions noted are these: recombinant CYP3A4, Luciferin-PPXE luminescence, 60 min; series mostly up to 57.1 µM. The gist of the method:
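Using 20nM recombinant human CYP3A4 in potassium phosphate (200mM), substrate Luciferin-PPXE at 25uM, luminescent luciferin detection followed a 60-min RT NADPH reaction; data scaled to 57 uM ketoconazole.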

The target in test [10] is Dual specificity protein kinase CLK4 (Homo sapiens) (UniProt Q9HAZ1). The test is described as follows: qHTS Assay for Inhibitors of CDC-like Kinase 4 (Kinase-Glo Assay) (AID 1770). Note: % is set by controls: 0 for no effect and ±100 for the full control effect; nearly all actives have a fitted effect of over 65% in size. The note with it: recombinant Clk4, Kinase-Glo ATP depletion luminescence; series mostly up to 66.7 µM. The gist of the method:
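Substrate mix (RS peptide 100 uM, ATP 1 uM) dispensed, compound pinned in, then Clk4 added to 25 nM final. Incubated 4.5 h at RT; Kinase-Glo reagent added, luminescence read after 5 min.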

Test [11] has the same target. Nature of the test: qHTS Assay for Inhibitors of CDC-like Kinase 4 (ADP-Glo Assay) (AID 1771). Note: % is set by controls: 0 for no effect and ±100 for the full control effect; nearly all actives have a fitted effect of over 70% in size. The conditions noted are these: recombinant CLK4, ADP-Glo luminescence; series mostly up to 80 µM. The gist of the method: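 ADP production was read by ADP-Glo luminescence after residual ATP depletion, following 1 h room-temperature reaction of 25 nM Clk4, 1 uM ATP and 100 uM RS peptide with MgCl2, EGTA, DTT and Triton X-100.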

For test [12] the target is unchanged. The test is described as follows: qHTS Assay for Inhibitors of CDC-like Kinase 4 (ADP-FP Assay) (AID 1795).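 Note: recombinant human CLK4 phosphorylating RS repeat peptide at 1 µM ATP; % is set by controls: 0 for no effect and ±100 for the full control effect; nearly all actives have a fitted effect of over 60% in size.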 The note with it: Transcreener ADP fluorescence polarization; series mostly up to 50 µM. The gist of the method:
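Clk4 6.25 nM; RS peptide 100 uM; ATP 1 uM; 25 mM Tris pH 7.5, 10 mM MgCl2; 1 h reaction. ADP detected via antibody/orange tracer FP displacement; TG003 positive control.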

Test [13] concerns the target Ubiquitin carboxyl-terminal hydrolase 1 (Homo sapiens) (UniProt O94782). The test is described as follows: Inhibitors of USP1/UAF1: Pilot qHTS (AID 504865).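 Note: rhodamine fluorescence freed from ubiquitin-rhodamine substrate followed over time; top concentration of the series differs between compounds; % is set by controls: 0 for no effect and ±100 for the full control effect; nearly all actives have a fitted effect of over 35% in size.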 The note with it: purified USP1/UAF1, Ub-rhodamine cleavage fluorescence; series mostly up to 54.9 µM. The gist of the method:
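In 50mM HEPES pH 7.8 containing 0.5mM EDTA, 1mM TCEP, 0.1 mg/ml BSA and 0.01% Tween-20, 1nM USP1/UAF1 is exposed to compound for 15 min, then Ub-Rho (150nM final) is added and fluorescence is read over time.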

Test [14] can be described thus: Primary qHTS for small molecule stabilizers of the endoplasmic reticulum resident proteome: Secreted ER Calcium Modulated Protein (SERCaMP) assay (AID 1508630). Note: % is set by controls: 0 for no effect and ±100 for the full control effect. The note with it: SH-SY5Y GLuc-SERCaMP (Gaussia luciferase released on ER calcium loss) secretion, thapsigargin, luminescence; series mostly up to 38.4 µM. In outline:
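The SH-SY5Y reporter protocol was run at 3 concentrations up to 38.3 uM (primary) or 11 concentrations (follow-up): 16 h compound, 100 nM thapsigargin for 4 h, then extracellular luciferase luminescence.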

For test [15], the target named is Cytochrome P450 2D6 (Homo sapiens) (UniProt P10635). Nature of the test: qHTS Assay for Inhibitors and Substrates of Cytochrome P450 2D6 (AID 891). Note: potency is the fitted concentration of half-maximal effect; nearly all actives have a fitted effect of over 60% in size. The conditions noted are these: recombinant CYP2D6, luciferin-ME EGE luminescence; series mostly up to 57.1 µM. In outline:
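Luminescent read-out of luciferin formed by 5 nM human CYP2D6 demethylating 30 uM Luciferin-ME EGE (Km level) over 60 min at room temperature after NADPH regeneration addition. Data normalized to full inhibition by 1.43 uM quinidine.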

Test [16] in a line: qHTS Assay for Identification of Small Molecule Agonists for Hypoxia Response Element Signaling Pathway (AID 914; active = well fitted activation curve with a large enough effect in the signal ratio, with a control signal flat, not every such curve was filed as active; the % refers to the signal ratio; note: potency is the fitted concentration of half-maximal effect). The conditions noted are these: ME-180 HRE-bla reporter, beta-lactamase ratio, CoCl2, 17 h; activation: hits give high values. In outline:
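A beta-lactamase reporter under hypoxia response element control in ME-180 cells served as the system. Compound titrations plus EC50 CoCl2 ran 17 h at 37 degrees Celsius; AC50 values were fitted from %Activity.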

Test [17] can be described thus: Stat Signaling Pathway (AID 446; active = well fitted curve in either direction with a large enough effect, not every such curve was filed as active). The conditions noted are these: ME-180 (cervical carcinoma) SIE beta-lactamase reporter, IL-6 stimulated, 5 h; at 7.69 µM (top of the series) unless noted. The gist of the method: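 Overnight-plated ME-180 cells bearing a STAT Inducible Element beta-lactamase reporter; 5 h co-exposure to compound and 40 pM IL-6; values normalized to 300 pM IL-6 and 125 nM JAK inhibitor controls.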

In test [18] the target is Cytochrome P450 3A4 (Homo sapiens) (UniProt P08684). The test is described as follows: qHTS Assay for Inhibitors and Substrates of Cytochrome P450 3A4 (AID 884). Note: potency is the fitted concentration of half-maximal effect; nearly all actives have a fitted effect of over 50% in size. The note with it: recombinant CYP3A4, Luciferin-PPXE luminescence; series mostly up to 57.1 µM. The gist of the method: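 Luminescent readout of luciferin produced by CYP3A4 (20 nM) dealkylation of Luciferin-PPXE, 25 uM (its KM). NADPH-driven reaction ran 60 min at RT after 10 min compound preincubation; data scaled to 57 uM ketoconazole as 100% inhibition.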

The target of test [19] is Cytochrome P450 2C19 (Homo sapiens) (UniProt P33261). Nature of the test: qHTS Assay for Inhibitors and Substrates of Cytochrome P450 2C19 (AID 899). Note: potency is the fitted concentration of half-maximal effect; nearly all actives have a fitted effect of over 60% in size. The note with it: recombinant CYP2C19, luciferin-H EGE luminescence; series mostly up to 57.1 µM. The gist of the method: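 Reactions contain 5nM enzyme, 10uM Luciferin-H EGE (KM) and 50mM KPO4; compound preincubates 10 min at 37C, NADPH regeneration starts turnover for 60 min. Luminescence after detection reagent gives activity.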

The results in this text go back to PubChem BioAssay (NCATS).

SMILES strings stand for the structures. Values without a mark were called inactive. Inconclusive results are not listed. Activity calls are given as the source filed them. Unless noted, calls come from the whole dose curve; as a rule, active = well fitted curve in the direction sought with a large enough effect; inconclusive = small, poorly fitted or top-dose-only effect, or another doubt; inactive = no such curve, though single readings can be large; an effect the other way counts as inactive or inconclusive.

Ubiquitin carboxyl-terminal hydrolase 1 (Homo sapiens), sequence (O94782 whole entry, looked up): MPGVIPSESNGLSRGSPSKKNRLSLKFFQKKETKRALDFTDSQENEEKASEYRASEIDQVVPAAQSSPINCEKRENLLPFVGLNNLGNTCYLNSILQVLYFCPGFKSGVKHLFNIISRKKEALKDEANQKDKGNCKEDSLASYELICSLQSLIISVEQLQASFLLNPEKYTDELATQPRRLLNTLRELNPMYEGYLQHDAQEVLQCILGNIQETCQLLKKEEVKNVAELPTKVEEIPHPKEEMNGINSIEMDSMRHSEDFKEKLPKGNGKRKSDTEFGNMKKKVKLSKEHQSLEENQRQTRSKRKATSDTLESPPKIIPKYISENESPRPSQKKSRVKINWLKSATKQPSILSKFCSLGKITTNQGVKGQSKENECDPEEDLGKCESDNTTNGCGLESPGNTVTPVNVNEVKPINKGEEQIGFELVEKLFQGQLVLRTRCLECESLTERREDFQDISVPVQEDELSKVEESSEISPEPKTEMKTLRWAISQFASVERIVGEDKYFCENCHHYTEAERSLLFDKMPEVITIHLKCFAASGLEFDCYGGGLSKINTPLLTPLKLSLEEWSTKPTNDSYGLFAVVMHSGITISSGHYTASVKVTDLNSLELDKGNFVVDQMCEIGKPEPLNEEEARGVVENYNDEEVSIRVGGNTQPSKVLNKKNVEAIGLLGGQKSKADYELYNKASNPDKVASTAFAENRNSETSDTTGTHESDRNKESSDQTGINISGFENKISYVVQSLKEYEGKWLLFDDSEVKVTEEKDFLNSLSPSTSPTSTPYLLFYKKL
Cytochrome P450 1A2 (Homo sapiens), sequence (P05177 whole entry, looked up): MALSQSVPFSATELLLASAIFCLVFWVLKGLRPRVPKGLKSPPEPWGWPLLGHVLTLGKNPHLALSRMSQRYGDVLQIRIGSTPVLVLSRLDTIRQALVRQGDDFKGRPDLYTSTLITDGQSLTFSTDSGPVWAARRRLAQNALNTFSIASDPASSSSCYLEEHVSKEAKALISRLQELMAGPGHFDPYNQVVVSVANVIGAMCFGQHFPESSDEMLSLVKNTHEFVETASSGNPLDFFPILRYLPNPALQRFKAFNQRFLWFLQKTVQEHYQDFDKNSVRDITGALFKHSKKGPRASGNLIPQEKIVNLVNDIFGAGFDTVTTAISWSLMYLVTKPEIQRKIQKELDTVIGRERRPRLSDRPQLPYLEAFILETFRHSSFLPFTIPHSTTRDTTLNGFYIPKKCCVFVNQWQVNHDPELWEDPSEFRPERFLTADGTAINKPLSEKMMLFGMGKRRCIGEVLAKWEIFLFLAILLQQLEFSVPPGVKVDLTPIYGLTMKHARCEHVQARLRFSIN
Cytochrome P450 3A4 (Homo sapiens), sequence (P08684 whole entry, looked up): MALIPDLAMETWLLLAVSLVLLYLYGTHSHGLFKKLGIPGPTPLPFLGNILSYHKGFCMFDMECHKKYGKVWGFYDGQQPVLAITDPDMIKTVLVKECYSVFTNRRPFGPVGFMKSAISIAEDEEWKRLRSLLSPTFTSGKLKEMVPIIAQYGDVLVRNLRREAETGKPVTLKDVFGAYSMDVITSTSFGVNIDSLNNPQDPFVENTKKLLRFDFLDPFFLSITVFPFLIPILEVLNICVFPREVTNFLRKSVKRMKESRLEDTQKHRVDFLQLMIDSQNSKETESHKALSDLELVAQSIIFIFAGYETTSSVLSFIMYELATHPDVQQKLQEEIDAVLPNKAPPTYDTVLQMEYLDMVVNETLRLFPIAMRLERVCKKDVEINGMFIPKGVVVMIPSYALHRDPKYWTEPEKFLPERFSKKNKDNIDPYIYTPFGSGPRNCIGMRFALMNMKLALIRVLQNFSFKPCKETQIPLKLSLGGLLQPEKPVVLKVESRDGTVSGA
Lysosomal acid glucosylceramidase (Homo sapiens), sequence (P04062 whole entry, looked up): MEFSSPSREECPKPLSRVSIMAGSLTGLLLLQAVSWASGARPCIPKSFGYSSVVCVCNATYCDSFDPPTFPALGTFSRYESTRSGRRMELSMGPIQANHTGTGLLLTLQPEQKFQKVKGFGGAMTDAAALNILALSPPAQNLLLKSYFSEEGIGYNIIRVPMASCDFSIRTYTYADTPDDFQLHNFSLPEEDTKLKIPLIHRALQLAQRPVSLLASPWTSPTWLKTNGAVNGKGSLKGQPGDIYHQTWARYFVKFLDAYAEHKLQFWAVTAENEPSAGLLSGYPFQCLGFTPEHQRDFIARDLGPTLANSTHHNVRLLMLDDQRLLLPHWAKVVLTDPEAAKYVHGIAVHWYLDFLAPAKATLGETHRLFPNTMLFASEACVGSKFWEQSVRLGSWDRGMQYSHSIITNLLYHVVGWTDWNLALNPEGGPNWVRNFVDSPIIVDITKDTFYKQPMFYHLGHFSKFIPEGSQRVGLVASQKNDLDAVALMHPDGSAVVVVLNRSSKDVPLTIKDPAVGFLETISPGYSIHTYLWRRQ
Glucocorticoid receptor (Homo sapiens), sequence (P04150 whole entry, looked up): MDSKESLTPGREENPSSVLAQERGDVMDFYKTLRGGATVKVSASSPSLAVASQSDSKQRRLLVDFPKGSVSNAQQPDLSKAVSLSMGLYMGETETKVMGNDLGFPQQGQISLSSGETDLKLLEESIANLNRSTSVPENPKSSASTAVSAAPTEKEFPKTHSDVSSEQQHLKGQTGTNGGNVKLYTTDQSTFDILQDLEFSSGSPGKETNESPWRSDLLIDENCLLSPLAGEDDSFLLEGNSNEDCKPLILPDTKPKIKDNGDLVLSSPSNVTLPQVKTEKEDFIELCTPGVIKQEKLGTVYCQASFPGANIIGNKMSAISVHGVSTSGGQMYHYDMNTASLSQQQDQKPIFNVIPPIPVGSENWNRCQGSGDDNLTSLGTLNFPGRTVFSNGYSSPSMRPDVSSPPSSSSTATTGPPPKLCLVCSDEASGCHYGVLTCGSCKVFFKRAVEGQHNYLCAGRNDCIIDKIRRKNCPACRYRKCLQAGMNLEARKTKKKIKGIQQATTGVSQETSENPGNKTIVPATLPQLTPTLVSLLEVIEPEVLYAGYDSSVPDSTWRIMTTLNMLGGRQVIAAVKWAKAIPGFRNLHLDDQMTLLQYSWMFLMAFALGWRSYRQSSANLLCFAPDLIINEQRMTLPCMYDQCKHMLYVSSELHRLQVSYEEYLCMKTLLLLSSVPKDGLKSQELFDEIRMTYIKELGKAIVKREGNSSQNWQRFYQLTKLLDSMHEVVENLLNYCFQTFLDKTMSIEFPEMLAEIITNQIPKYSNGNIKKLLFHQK
3',5'-cyclic-AMP phosphodiesterase 4B (Homo sapiens), sequence (Q07343 whole entry, looked up): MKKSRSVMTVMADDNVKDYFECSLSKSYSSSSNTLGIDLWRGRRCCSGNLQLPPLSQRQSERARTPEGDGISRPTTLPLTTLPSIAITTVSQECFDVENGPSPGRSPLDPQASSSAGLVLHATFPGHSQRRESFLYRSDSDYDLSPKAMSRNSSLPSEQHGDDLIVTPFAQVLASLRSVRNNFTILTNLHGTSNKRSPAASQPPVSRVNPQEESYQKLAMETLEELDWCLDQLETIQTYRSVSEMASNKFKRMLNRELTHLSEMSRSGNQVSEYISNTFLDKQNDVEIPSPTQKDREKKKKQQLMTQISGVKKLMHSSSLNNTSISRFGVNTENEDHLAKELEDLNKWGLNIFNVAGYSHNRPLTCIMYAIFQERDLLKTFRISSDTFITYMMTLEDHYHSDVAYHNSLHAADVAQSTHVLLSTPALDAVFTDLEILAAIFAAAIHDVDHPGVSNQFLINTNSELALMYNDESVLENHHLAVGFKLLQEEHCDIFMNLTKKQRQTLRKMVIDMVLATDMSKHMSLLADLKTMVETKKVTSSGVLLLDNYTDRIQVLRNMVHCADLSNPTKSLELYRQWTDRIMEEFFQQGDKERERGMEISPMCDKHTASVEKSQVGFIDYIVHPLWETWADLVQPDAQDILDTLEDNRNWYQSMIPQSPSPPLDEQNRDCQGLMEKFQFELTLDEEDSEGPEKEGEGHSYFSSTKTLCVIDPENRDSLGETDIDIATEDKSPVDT
Dual specificity protein kinase CLK4 (Homo sapiens), sequence (Q9HAZ1 whole entry, looked up): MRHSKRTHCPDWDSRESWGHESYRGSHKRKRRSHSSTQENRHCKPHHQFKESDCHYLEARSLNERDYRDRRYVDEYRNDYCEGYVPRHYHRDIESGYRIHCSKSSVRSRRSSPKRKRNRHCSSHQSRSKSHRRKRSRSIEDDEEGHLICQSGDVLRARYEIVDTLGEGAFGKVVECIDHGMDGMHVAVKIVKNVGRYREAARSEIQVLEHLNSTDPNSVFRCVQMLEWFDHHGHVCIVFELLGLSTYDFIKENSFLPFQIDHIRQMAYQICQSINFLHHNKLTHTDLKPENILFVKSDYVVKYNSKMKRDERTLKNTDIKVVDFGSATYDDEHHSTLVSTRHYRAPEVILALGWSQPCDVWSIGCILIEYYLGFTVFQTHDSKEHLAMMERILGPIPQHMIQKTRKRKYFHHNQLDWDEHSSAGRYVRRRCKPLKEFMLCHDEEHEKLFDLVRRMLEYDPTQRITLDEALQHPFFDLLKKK
Cytochrome P450 2D6 (Homo sapiens), sequence (P10635 whole entry, looked up): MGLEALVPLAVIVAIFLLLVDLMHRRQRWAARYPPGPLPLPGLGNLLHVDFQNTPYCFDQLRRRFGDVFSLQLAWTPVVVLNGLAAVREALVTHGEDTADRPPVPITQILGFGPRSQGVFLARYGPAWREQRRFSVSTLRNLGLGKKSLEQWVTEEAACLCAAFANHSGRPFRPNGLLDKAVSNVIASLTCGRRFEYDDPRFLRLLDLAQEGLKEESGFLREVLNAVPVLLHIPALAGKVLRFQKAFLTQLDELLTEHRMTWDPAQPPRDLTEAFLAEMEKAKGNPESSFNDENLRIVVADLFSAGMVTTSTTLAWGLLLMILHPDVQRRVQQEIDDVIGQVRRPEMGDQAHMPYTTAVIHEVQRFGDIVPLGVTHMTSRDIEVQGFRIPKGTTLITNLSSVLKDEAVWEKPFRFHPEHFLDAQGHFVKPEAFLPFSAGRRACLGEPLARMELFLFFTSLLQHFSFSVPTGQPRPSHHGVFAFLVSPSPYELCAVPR

`COc1cccc(Cn2c(=O)c(-c3cccs3)nc3cnc(OCc4ccccc4)nc32)c1`: the Potency in test [1] was more than 11.4 µM; in [3], 1.58 µM (active); in test [5], more than 9.22 µM; in test [6], more than 46 µM. The results for the activity change, negative = inhibition in [2] and in test [4] were 27.9% and 3.84%, respectively. Moreover, the Potency entry in test [7], in [8], in [9], in [10], in test [11] and in test [12] was “inactive” in each case. In test [13], the Potency result is “inactive”. Also, the result in test [14] was inactive.

As for `CCNc1ncc2nc(-c3ccccc3)c(=O)n(CCOC)c2n1`, the Potency is more than 11.4 µM in test [1]; 3.16 µM (active) in test [3]; more than 9.22 µM in [5]; more than 46 µM in [6]; 3.16 µM (active) in test [15]. Besides, the activity change, negative = inhibition in [2] was 22.2%; in test [4], 22.8%. For the same compound, the Potency result in [7], in test [8], in test [9], in test [10], in test [11] and in [12] was “inactive” in each case. In [13], the Potency entry is “inactive”. In addition, the outcome in [14] was inactive.

As to `CCNc1ncc2nc(-c3cn(C)c4ccccc34)c(=O)n(Cc3ccc(F)cc3)c2n1`, the Potency in test [1] is more than 11.4 µM; in [3], 15.8 µM (active); in test [5], more than 9.22 µM; in test [6] it was more than 46 µM; in test [16] it was 2.51 µM (active). The activity change, negative = inhibition in test [2] was -5.76%; in test [4], 2.58%. In addition, the Potency entry in test [7], in [8], in test [9], in test [10], in test [11] and in [12] was “inactive” throughout. Further, in test [13], the Potency result was “inactive”. For the same compound, the outcome in test [14] was inactive.

For `O=c1c(-c2ccccc2)nc2cnc(N3CCOCC3)nc2n1Cc1cccs1`, the figures for the Potency in test [1], in test [3] and in test [5] were more than 11.4 µM, 2.51 µM (active) and more than 9.22 µM, respectively. In addition, the activity change, negative = inhibition in test [2] is 20.9%; in test [4], 14.9%. Further, the Potency entry in [7], in [8], in [10], in test [11], in [12] and in test [13] was “inactive” each time. Besides, the outcome in test [14] was inactive.

In the case of `COc1ncc2nc(CCc3ccccc3)c(=O)n(CCc3ccccc3)c2n1`, the Potency in test [1] was more than 11.4 µM; in test [3], 3.98 µM (active); in test [6] it was more than 46 µM; in [18] it was 3.16 µM (active); in test [19], 7.94 µM (active). The results for the activity change, negative = inhibition in [2] and in test [4] were -0.194% and -0.888%, respectively. In test [17], the activity, negative = inhibition is -1.74%. The Potency entry in [7], in test [9], in test [10], in test [11], in test [12] and in [13] was “inactive” each time. Moreover, the outcome in test [14] was inactive.

With `N#CCCn1c(=O)c(CCc2ccccc2)nc2cnc(Nc3ccccc3)nc21`, the Potency in [1] is more than 11.4 µM; in test [5], more than 9.22 µM; in test [6], more than 46 µM. Moreover, the activity change, negative = inhibition in [2] was -27.7%; in test [4], -25.2%. The Potency result in test [3], in test [7], in [8], in [9], in test [10] and in test [11] was “inactive” throughout. Further, the Potency result in [12] and in [13] was “inactive” each time. In test [14], the outcome was inactive.
